Results as given in PubChem BioAssay (NCI).
Compounds without any hit were thinned out: in the full panel of roughly 83,000, 20% have a hit.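 Cell lines were cultured in 96-well plates, exposed to a single compound concentration, and assessed for percent growth 48 hours later.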 A number with no mark means an inactive call. Activity calls are given as the source filed them. How the source made its calls: active means growth percent below 10; inactive means the rest.

Legend:
Experiment in all cases: NCI-60 one-dose screen, 48 h (100 = growth as untreated, 0 = no growth, -100 = all killed)
Details in all cases: 10 µM unless noted
DU-145 prostate = system: DU-145 prostate
K-562 leukemia = system: K-562 leukemia
MALME-3M melanoma = system: MALME-3M melanoma
MDA-MB-231 breast = system: MDA-MB-231 breast
RXF 393 renal = system: RXF 393 renal
SF-268 CNS = system: SF-268 CNS
SF-295 CNS = system: SF-295 CNS
SF-539 CNS = system: SF-539 CNS
UACC-257 melanoma = system: UACC-257 melanoma
M14 melanoma = system: M14 melanoma
HCT-15 colon = system: HCT-15 colon
HT29 colon = system: HT29 colon
SNB-75 CNS = system: SNB-75 CNS
SNB-19 CNS = system: SNB-19 CNS
U251 CNS = system: U251 CNS
PC-3 prostate = system: PC-3 prostate
SK-MEL-5 melanoma = system: SK-MEL-5 melanoma
UACC-62 melanoma = system: UACC-62 melanoma
LOX IMVI melanoma = system: LOX IMVI melanoma
SK-MEL-28 melanoma = system: SK-MEL-28 melanoma

SMILES	growth (DU-145 prostate)	growth (K-562 leukemia)	growth (MALME-3M melanoma)	growth (MDA-MB-231 breast)	growth (RXF 393 renal)	growth (SF-268 CNS)	growth (SF-295 CNS)	growth (SF-539 CNS)	growth (UACC-257 melanoma)	growth (M14 melanoma)	growth (HCT-15 colon)	growth (HT29 colon)	growth (SNB-75 CNS)	growth (SNB-19 CNS)	growth (U251 CNS)	growth (PC-3 prostate)	growth (SK-MEL-5 melanoma)	growth (UACC-62 melanoma)	growth (LOX IMVI melanoma)	growth (SK-MEL-28 melanoma)
CCN(CC)CCCC(C)Nc1c2ccc(Cl)cc2nc2ccc(O)cc12 (stereo not given)	41.3%	-3.7% (active)	51.2%	47.4%	-19.9% (active)	58.5%	61%	15.6%	-58.4% (active)	14.2%	42.3%	48.2%	35.3%	44.8%	32.5%	48.7%	34.7%	82.3%	0.124% (active)	57.5%
O=C1/C(=C/c2ccc(Br)cc2)C=C(c2ccccc2)N1CCc1ccccc1	54.1%	75.5%	50.5%	24.8%	31.5%	33.7%	-25.6% (active)	36%	43.7%	49.9%	69.7%	32.5%	-34.3% (active)	6.97% (active)	6.97% (active)	22.1%	77.1%	46.6%	42.2%	70.2%
CCOC(=O)c1c(-c2ccc(Cl)cc2)c(C#N)c(=O)n(-c2ccccc2CC)c1N	93.5%	77.6%	100%	90.8%	111%	86.8%	74.3%	100%	113%	105%	89.7%	110%	89.8%	120%	90%	77.5%	85.1%	68.8%	95%	99.3%
O=[N+]([O-])c1ccc(Sc2cccc[n+]2[O-])c2nonc12	50%	-21.7% (active)	100%	90.4%	54.5%	58.9%	89.9%	93.6%	91.5%	71.3%	73.1%	78.2%	80.7%	88.3%	2.22% (active)	41.8%	72.3%	50.6%	2.14% (active)	23.8%
Cc1ccc(Nc2nc(N)nc(CSCC(=O)NN)n2)cc1	103%	96.6%	111%	98.9%	103%	97.9%	99.3%	95.1%	108%	114%	101%	106%	85.2%	98.5%	92.9%	93%	101%	90.8%	95.2%	99.9%
O=C(N/N=C/c1ccncc1)c1ccc(C(F)(F)F)nc1Nc1cccc(C(F)(F)F)c1	40.6%	13.9%	4.45% (active)	21.1%	-8.63% (active)	23.4%	-24.1% (active)	26.1%	21.9%	25.4%	13.1%	23.1%	46.7%	36%	8.49% (active)	20.5%	10%	15.1%	20.5%	44.9%
CCCCN(CCCC)CC(C)(C)C(O)c1ccc(OC)c2ccccc12 (stereo not given)	69.2%	31.2%	47.3%	70.8%	65%	85.3%	-7.15% (active)	76.9%	60.2%	37%	59.1%	9.09% (active)	101%	76.3%	50.3%	29.5%	50.7%	56.1%	66.6%	85%
COc1cccc(-c2nn(-c3ccccc3)cc2-c2ccnc(NCCCNC(=O)c3ccc(F)cc3)c2)c1	65.5%	16.9%	48.2%	51.3%	56.3%	53.7%	36.5%	68.3%	42.3%	20.3%	24.9%	11.7%	46.2%	67.2%	36.4%	27.1%	6.09% (active)	40.1%	55.7%	58.7%
Cc1ccc(/C=C2\C(=O)N(C)c3ccc(S(=O)(=O)Nc4ccc(C(C)(C)C)cc4)cc32)s1	38.9%	66.7%	42.5%	21.2%	42.1%	26.7%	42.6%	19.4%	76%	67%	68%	64.9%	-18.3% (active)	58.3%	20.5%	52.9%	82.3%	60.7%	28.2%	69.1%
C[C@@]1(CCC#N)[C@H]2CC[C@@H]3[C@H]4[C@H](C(=O)/C=C/c5cccnc5)CC[C@]4(C#N)CC[C@@]3(C)[C@]2(C)CC[C@H]1C(=O)/C=C/c1cccnc1	81.5%	23.2%	109%	93.4%	69.7%	61.7%	100%	83.7%	67.5%	74.7%	31.5%	24.1%	72.7%	86.9%	64.1%	65%	77.3%	52.4%	17.5%	97.3%
NNC(=O)c1nc(N)n(-c2ccc(S(N)(=O)=O)cc2)n1	92.8%	96.5%	97.8%	88.6%	110%	93.3%	109%	89.2%	97.2%	94.4%	107%	99.9%	92.5%	96.4%	88.8%	89.7%	96.9%	99.2%	93.3%	108%
CC1(C)CC(=O)CC2(C1)N=C(N)Nc1nc3ccccc3n12 (stereo not given)	115%	103%	104%	96.5%	104%	107%	108%	105%	106%	110%	98.2%	91.6%	82.3%	99.2%	104%	95.7%	97.4%	95.9%	94.9%	101%
NS(=O)(=O)c1cnccc1Sc1ccncc1S(N)(=O)=O	102%	76.3%	91.1%	111%	108%	107%	130%	93%	111%	100%	102%	113%	96.6%	105%	107%	94.9%	105%	99.4%	101%	117%
